# From the supplement of paper PMC10849652
# Targets with a hit are over-represented here; the source holds about 7,900 in all. About 0.6% of all pairs of compound and target were hits. A number with no mark means an inactive call.
# How the values were obtained:
# Experiment in all cases: log2 fold change, soluble protein after heating vs DMSO (PISA); higher = thermal stabilisation; K562 cells, 10 uM, 30 min; active = over 0.2 and 3.5 SD of the protein, either way, in both replicates (recomputed)
# [1] = compound: COC1=CC=C(C=C1)CN2C=CC3=C2C=C(C=C3)C(=O)NO
# How it was run: (§1)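 K562 cells at 2×10^6 cells/mL were treated with 10 μM compound for 30 min. Aliquots were heated for 3 min across 48°C-58°C, pooled, and extracted in PBS with 0.5% NP-40 at 4°C; soluble protein was the supernatant after 21,000xg for 90 min. Soluble protein was quantified by TMTpro 16plex LC-MS/MS with channel sums equalised, and reported as log2 fold change in thermal stability against DMSO controls, with values from duplicates.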
# filanesib = compound: CON(C)C(=O)N1N=C(c2cc(F)ccc2F)S[C@@]1(CCCN)c1ccccc1 [filanesib]
# How it was run: as §1
# zotarolimus = compound: CO[C@H]1C[C@@H]2CC[C@@H](C)[C@@](O)(O2)C(=O)C(=O)N2CCCC[C@H]2C(=O)O[C@H]([C@H](C)C[C@@H]2CC[C@H](n3cnnn3)[C@H](OC)C2)CC(=O)[C@H](C)/C=C(\C)[C@@H](O)[C@@H](OC)C(=O)[C@H](C)C[C@H](C)/C=C/C=C/C=C/1C [zotarolimus]
# How it was run: as §1
# idasanutlin = compound: COc1cc(C(=O)O)ccc1NC(=O)[C@@H]1N[C@@H](CC(C)(C)C)[C@](C#N)(c2ccc(Cl)cc2F)[C@H]1c1cccc(Cl)c1F [idasanutlin]
# How it was run: as §1
# alisertib = compound: COc1cc(Nc2ncc3c(n2)-c2ccc(Cl)cc2C(c2c(F)cccc2OC)=NC3)ccc1C(=O)O [alisertib]
# How it was run: as §1
# [2] = compound: COc1cc2nc(-c3cc(F)ccc3O)nc(N[C@@H]3CNC[C@H]3C(C)(C)O)c2cc1OC
# How it was run: as §1
# gefitinib = compound: COc1cc2ncnc(Nc3ccc(F)c(Cl)c3)c2cc1OCCCN1CCOCC1 [gefitinib]
# How it was run: as §1
# [3] = compound: COc1cccc2cc(-c3nc([C@H]4CC[C@H](C(=O)O)CC4)n4ncnc(N)c34)[nH]c12
# How it was run: as §1
# lapatinib = compound: CS(=O)(=O)CCNCc1ccc(-c2ccc3ncnc(Nc4ccc(OCc5cccc(F)c5)c(Cl)c4)c3c2)o1 [lapatinib]
# How it was run: as §1
# pictilisib = compound: CS(=O)(=O)N1CCN(Cc2cc3nc(-c4cccc5[nH]ncc45)nc(N4CCOCC4)c3s2)CC1 [pictilisib]
# How it was run: as §1
# [4] = compound: CS(=O)(=O)c1ccc(-c2cnc(N)c(C(=O)Nc3ccccc3)n2)cc1
# How it was run: as §1
# crizotinib = compound: C[C@@H](Oc1cc(-c2cnn(C3CCNCC3)c2)cnc1N)c1c(Cl)ccc(F)c1Cl [crizotinib]
# How it was run: as §1
# [5] = compound: C[C@@H]1COCCN1C2=NC(=NC(=C2)C3(CC3)S(=O)(=O)C)C4=C5C=CNC5=CC=C4
# How it was run: as §1
# [6] = compound: C[C@H](C1=CC=C(C=C1)C(=O)NC2=C3C=CNC3=NC=C2)N
# How it was run: as §1
# duvelisib = compound: C[C@H](Nc1ncnc2nc[nH]c12)c1cc2cccc(Cl)c2c(=O)n1-c1ccccc1 [duvelisib]
# How it was run: as §1
# gandotinib = compound: Cc1cc(Nc2cc(CN3CCOCC3)c3nc(C)c(Cc4ccc(Cl)cc4F)n3n2)n[nH]1 [gandotinib]
# How it was run: as §1
# tozasertib = compound: Cc1cc(Nc2cc(N3CCN(C)CC3)nc(Sc3ccc(NC(=O)C4CC4)cc3)n2)n[nH]1 [tozasertib]
# How it was run: as §1
# [7] = compound: Cc1cc(SCc2sc(-c3ccc(C(F)(F)F)cc3)nc2C)ccc1OCC(=O)O
# How it was run: as §1
# doramapimod = compound: Cc1ccc(-n2nc(C(C)(C)C)cc2NC(=O)Nc2ccc(OCCN3CCOCC3)c3ccccc23)cc1 [doramapimod]
# How it was run: as §1
# ispinesib = compound: Cc1ccc(C(=O)N(CCCN)[C@@H](c2nc3cc(Cl)ccc3c(=O)n2Cc2ccccc2)C(C)C)cc1 [ispinesib]
# How it was run: as §1
# Sequence of UniProt Q8WXA9 (Q8WXA9 whole entry, looked up): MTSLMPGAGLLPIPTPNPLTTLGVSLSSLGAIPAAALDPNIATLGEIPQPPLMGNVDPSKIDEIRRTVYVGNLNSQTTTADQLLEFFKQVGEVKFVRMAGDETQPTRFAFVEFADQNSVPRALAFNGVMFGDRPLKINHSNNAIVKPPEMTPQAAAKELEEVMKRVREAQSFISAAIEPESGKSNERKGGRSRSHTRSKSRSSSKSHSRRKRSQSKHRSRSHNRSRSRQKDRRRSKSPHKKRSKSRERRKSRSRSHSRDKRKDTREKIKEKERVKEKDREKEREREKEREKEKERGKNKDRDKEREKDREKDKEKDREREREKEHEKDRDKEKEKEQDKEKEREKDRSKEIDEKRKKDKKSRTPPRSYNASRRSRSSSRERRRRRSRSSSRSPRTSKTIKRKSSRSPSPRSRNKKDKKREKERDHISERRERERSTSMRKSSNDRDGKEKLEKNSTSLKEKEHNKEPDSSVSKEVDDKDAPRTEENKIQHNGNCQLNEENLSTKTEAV
# Sequence of UniProt Q14849 (Q14849 whole entry, looked up): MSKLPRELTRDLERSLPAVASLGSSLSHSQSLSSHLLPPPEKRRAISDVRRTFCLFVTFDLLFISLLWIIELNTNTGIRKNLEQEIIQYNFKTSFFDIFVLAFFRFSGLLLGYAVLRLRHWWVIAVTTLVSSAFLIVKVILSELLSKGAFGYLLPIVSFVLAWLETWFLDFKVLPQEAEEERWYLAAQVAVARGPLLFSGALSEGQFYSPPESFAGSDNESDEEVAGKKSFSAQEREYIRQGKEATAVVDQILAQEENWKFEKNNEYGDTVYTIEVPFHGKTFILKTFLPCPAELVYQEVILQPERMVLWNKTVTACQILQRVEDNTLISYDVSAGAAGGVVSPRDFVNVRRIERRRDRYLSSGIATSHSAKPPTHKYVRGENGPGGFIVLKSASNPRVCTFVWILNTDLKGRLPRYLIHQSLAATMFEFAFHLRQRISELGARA
# Sequence of UniProt Q658P3 (Q658P3 whole entry, looked up): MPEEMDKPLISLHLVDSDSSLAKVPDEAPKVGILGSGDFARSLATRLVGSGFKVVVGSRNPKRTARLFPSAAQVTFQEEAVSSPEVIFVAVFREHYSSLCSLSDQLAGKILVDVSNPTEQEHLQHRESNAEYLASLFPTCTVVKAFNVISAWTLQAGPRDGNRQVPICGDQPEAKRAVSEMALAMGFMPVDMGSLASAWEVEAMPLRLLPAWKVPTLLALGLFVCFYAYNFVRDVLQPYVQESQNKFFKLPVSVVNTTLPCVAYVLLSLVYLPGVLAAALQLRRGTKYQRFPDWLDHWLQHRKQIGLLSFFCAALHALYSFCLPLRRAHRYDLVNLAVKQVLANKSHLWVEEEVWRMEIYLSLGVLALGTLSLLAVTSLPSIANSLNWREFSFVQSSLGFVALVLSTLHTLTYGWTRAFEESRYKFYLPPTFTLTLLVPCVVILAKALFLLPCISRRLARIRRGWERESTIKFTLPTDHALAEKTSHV
# Sequence of UniProt Q9Y2W1 (Q9Y2W1 whole entry, looked up): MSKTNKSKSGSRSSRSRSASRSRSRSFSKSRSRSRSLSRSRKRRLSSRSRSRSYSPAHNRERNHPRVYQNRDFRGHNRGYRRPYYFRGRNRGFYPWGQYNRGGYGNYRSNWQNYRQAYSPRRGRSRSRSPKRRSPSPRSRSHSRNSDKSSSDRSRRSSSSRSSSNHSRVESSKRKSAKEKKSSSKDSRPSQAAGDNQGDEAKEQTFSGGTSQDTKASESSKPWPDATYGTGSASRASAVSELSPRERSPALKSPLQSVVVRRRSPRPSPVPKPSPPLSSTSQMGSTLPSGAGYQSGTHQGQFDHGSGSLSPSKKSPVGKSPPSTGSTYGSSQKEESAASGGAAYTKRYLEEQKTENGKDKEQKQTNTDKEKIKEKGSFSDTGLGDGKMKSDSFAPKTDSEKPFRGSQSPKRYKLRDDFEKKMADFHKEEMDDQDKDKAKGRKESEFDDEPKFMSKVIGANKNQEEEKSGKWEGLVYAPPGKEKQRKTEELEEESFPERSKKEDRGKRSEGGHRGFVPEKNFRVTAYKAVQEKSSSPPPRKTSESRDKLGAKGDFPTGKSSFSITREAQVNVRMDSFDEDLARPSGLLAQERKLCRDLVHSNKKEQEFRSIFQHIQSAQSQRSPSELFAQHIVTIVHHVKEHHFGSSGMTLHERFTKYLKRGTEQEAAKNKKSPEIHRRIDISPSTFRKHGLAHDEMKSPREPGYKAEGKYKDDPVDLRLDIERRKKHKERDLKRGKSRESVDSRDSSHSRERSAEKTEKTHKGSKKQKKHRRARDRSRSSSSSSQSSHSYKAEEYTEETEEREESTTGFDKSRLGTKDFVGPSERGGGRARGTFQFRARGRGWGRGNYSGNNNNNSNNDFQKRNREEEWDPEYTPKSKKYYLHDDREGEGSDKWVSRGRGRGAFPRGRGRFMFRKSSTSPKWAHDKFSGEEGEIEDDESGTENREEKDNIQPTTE
# Sequence of UniProt Q92609 (Q92609 whole entry, looked up): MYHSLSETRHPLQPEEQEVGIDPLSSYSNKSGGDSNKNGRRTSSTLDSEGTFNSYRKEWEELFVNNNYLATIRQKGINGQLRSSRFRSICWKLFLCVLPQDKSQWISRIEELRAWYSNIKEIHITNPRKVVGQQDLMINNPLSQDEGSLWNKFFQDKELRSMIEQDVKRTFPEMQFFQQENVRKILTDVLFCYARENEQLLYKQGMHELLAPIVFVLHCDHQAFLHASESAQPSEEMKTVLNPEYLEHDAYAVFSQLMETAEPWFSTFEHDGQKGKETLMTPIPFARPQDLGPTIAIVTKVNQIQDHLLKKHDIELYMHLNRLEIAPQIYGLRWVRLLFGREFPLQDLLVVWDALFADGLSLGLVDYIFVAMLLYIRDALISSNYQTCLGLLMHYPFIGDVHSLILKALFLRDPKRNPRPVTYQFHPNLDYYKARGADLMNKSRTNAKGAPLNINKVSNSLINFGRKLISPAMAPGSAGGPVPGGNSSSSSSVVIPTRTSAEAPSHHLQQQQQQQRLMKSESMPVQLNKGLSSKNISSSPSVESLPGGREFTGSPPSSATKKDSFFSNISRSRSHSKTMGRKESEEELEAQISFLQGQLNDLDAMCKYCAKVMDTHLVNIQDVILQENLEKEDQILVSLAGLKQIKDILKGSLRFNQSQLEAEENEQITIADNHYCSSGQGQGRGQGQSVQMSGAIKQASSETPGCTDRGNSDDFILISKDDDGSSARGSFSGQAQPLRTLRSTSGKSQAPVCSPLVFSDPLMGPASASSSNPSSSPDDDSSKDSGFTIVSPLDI
# Sequence of UniProt P35270 (P35270 whole entry, looked up): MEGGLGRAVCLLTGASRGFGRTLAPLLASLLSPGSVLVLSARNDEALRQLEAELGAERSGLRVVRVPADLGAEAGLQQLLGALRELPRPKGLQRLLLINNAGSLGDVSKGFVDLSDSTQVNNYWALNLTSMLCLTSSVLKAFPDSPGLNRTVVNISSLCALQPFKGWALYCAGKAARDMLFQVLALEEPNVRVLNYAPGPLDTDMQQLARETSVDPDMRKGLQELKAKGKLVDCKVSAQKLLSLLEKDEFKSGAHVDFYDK
# Sequence of UniProt Q13428 (Q13428 whole entry, looked up): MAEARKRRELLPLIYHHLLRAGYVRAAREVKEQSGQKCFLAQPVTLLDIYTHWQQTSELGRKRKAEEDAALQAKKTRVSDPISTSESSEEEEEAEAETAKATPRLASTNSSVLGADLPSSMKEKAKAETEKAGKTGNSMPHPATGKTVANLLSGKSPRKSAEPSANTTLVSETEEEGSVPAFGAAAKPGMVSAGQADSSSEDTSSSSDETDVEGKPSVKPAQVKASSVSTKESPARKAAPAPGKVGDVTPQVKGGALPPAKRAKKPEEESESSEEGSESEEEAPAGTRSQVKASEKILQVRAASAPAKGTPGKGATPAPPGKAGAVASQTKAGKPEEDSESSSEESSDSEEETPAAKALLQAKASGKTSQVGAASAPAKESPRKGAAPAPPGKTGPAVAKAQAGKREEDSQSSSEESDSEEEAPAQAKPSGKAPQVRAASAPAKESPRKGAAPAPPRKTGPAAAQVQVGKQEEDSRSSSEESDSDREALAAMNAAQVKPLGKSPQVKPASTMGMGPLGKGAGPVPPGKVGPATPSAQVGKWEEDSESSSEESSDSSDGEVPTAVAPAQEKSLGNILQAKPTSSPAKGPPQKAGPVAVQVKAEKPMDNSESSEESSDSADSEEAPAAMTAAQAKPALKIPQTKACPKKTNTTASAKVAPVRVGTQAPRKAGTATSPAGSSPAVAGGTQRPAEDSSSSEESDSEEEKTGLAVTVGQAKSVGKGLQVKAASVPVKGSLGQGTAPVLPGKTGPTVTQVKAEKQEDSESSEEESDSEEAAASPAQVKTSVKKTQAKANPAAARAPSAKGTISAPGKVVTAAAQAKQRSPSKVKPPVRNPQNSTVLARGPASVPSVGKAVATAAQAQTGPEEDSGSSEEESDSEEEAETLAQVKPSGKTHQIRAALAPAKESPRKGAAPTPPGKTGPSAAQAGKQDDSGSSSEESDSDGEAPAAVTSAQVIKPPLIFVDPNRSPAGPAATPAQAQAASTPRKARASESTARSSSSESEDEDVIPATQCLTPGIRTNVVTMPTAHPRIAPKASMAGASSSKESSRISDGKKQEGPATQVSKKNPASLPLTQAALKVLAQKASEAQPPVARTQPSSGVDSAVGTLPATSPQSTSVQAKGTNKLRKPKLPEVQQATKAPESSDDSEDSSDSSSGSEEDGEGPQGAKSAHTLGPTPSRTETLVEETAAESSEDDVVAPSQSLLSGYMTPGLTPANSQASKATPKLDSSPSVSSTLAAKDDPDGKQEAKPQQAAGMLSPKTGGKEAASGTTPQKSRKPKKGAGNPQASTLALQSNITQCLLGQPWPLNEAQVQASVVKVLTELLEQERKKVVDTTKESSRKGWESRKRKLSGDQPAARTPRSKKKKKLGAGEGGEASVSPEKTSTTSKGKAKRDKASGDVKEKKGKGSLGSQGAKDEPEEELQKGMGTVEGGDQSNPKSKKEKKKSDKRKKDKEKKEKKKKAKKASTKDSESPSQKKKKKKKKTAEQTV
Target,log2 fold change [1],log2 fold change (filanesib),log2 fold change (zotarolimus),log2 fold change (idasanutlin),log2 fold change (alisertib),log2 fold change [2],log2 fold change (gefitinib),log2 fold change [3],log2 fold change (lapatinib),log2 fold change (pictilisib),log2 fold change [4],log2 fold change (crizotinib),log2 fold change [5],log2 fold change [6],log2 fold change (duvelisib),log2 fold change (gandotinib),log2 fold change (tozasertib),log2 fold change [7],log2 fold change (doramapimod),log2 fold change (ispinesib)
TAF9 (UniProt Q16594),0.066,0.109,-0.018,0.056,-0.109,0.024,0.01,0.019,-0.028,-0.017,-0.029,0.043,0.007,0.116,0.009,-0.047,-0.034,-0.131,-0.019,-0.007
SPINDOC (UniProt Q9BUA3),0.165,0.221,-0.02,0.008,-0.113,0.145,0.073,0.017,-0.045,-0.117,0.09,0.104,-0.059,-0.074,-0.296,-0.001,0.14,0.053,0.097,-0.008
SRP68 (UniProt Q9UHB9),0.024,0.066,0.043,-0.036,-0.029,0.016,0.008,-0.126,-0.011,-0.054,0.004,-0.134,-0.02,0.15,-0.017,-0.064,0.054,0.112,0.029,-0.209
SPTBN4 (UniProt Q9H254),-0.036,-0.068,0.014,-0.237,-0.116,-0.202,-0.047,0.158,0.041,0.175,0.026,0.09,-0.024,0.098,0.007,-0.03,-0.039,-0.003,-0.03,0.06
TEX264 (UniProt Q9Y6I9),0.07,-0.169,0.059,-0.076,-0.042,0.163,0.164,-0.046,0.421,0.321,0.361,0.079,0.064,0.176,0.037,-0.059,0.113,-0.028,0.039,-0.016
STEAP3 isoform 2 (UniProt Q658P3),-0.028,-0.014,-0.06,-0.11,-0.028,0.035,-0.01,0.025,0.013,0.227 (active),0.065,-0.003,0.022,-0.013,0.054,-0.032,-0.006,0.012,0.003,-0.159
TBC1D5 isoform 2 (UniProt Q92609),0.048,-0.01,0.048,-0.052,-0.021,0.006,-0.031,0.003,-0.062,-0.091,0,-0.24,-0.003,0.084,-0.072,-0.255,0.007,0.142,-0.031,-0.268
SMAP2 (UniProt Q8WU79),-0.029,0.048,0.045,-0.039,0.11,0.247 (active),0.043,-0.072,-0.009,-0.015,0.04,0.097,0.015,0.04,0.02,-0.011,0.058,0.096,-0.047,-0.006
STARD3 (UniProt Q14849),0,-0.147,-0.004,0.109,0.018,0.038,0.075,0.035,0.043,-0.047,0.017,-0.36 (active),0.194,-0.043,0.065,0.098,-0.06,-0.015,0.043,-0.559 (active)
SMAD9 (UniProt O15198),-0.002,0.009,-0.033,-0.132,-0.014,-0.012,0.066,-0.005,0.051,0.148,0.016,0.019,0.068,0.037,0.014,-0.197,-0.069,0.074,-0.013,-0.169
SREK1 isoform 2 (UniProt Q8WXA9),0.26,-0.1,0.053,0.086,-0.096,-0.072,0.066,0.06,0.108,-0.001,0.317,-0.05,-0.005,-0.345,0.026,0.014,0.003,0.105,-0.027,0.059
SNX11 (UniProt Q9Y5W9),0.025,-0.128,0.043,-0.008,-0.062,-0.15,-0.05,0.038,0.014,-0.173,-0.062,-0.76 (active),-0.021,0.012,-0.486 (active),-0.378,-0.001,0.14,-0.017,-0.536 (active)
STK39 (UniProt Q9UEW8),-0.016,-0.033,0.062,-0.06,-0.044,0.034,-0.014,-0.036,-0.002,0.107,0.109,-0.174,0.028,0.061,0.007,-0.038,-0.049,0.048,-0.027,-0.038
SPAG9 (UniProt O60271),0.005,-0.041,-0.011,0,-0.034,-0.034,-0.01,-0.031,-0.026,0.041,0.046,-0.056,-0.002,0.065,-0.017,-0.034,0.049,0.012,0.023,-0.188
THRAP3 (UniProt Q9Y2W1),0.087,0.155,-0.117,0.12,-0.095,-0.127,0.15,0.13,0.066,0.005,0.014,0.04,0.019,-0.111,0.044,-0.003,-0.078,-0.071,0.133,-0.043
SRSF11 (UniProt Q05519),0.084,0.093,0.012,-0.021,-0.079,0.017,0.023,0.018,0,-0.164,-0.037,0.015,0.045,-0.277 (active),0.021,-0.068,0.004,0.067,-0.015,0.08
SPTBN1 (UniProt Q01082),-0.037,0.102,0.045,0.053,-0.073,0.02,0.084,-0.076,0.031,0.007,0.018,0.042,0.008,0.039,0.016,-0.039,0.046,0.094,0.021,0.03
TFB2M (UniProt Q9H5Q4),-0.044,-0.074,-0.001,-0.055,0.011,0.006,0.002,0.037,-0.001,-0.021,-0.013,-0.06,0.096,0.025,0.049,-0.19,0.013,0.033,-0.024,-0.044
STAT5A (UniProt P42229),0.034,0.018,0.094,0.032,-0.056,0.009,0.047,-0.128,0,-0.096,0.02,-0.002,0.08,-0.036,0.019,-0.033,0.119,0.14,-0.047,0.275
STOM (UniProt P27105),0.004,-0.068,-0.083,0.046,-0.154,-0.045,-0.062,-0.004,0.067,-0.022,0.086,-0.005,-0.035,0.182,0.011,0.268,-0.015,0.01,-0.006,-0.29
TCOF1 isoform 4 (UniProt Q13428),0.002,0.028,-0.011,0.092,-0.061,-0.051,-0.01,-0.002,0.017,0.028,-0.008,-0.053,0.021,-0.016,-0.029,0.042,0.002,-0.047,0.013,-0.01
TBC1D24 (UniProt Q9ULP9),0.032,-0.145,0.006,-0.127,-0.102,-0.028,0.007,0.05,0.032,-0.082,0.018,-0.235,0.08,-0.014,0.04,-0.361,-0.119,0.073,0.061,-0.218
SPR (UniProt P35270),0.794 (active),-0.087,0,-0.225,-0.051,-0.039,-0.008,0.021,-0.031,0.681 (active),-0.006,0.125,0.058,-0.059,0.109,0.288,0.154,-0.025,-0.05,-0.103
TJP2 isoform 7 (UniProt Q9UDY2),0.019,0.093,0.068,-0.017,-0.151,-0.091,0.042,0.012,0.008,0.067,0.006,-0.026,0.064,-0.017,0.056,-0.089,0.071,0.071,0.068,-0.065
SP3 (UniProt Q02447),-0.001,-0.008,-0.024,0.052,-0.084,0.037,-0.038,-0.04,0.016,0.041,-0.005,0.013,-0.071,0.123,0.031,0.086,0.032,0,0.089,-0.046
SUN1 isoform 9 (UniProt O94901),-0.062,0.084,0.162,0.02,-0.059,-0.14,-0.053,0.122,0.052,-0.002,-0.03,-0.067,-0.005,0.006,-0.059,-0.052,-0.047,-0.017,0.089,-0.324 (active)
